Screens deposited in PubChem BioAssay by The Scripps Research Institute Molecular Screening Center.
The list is not random: actives were taken first. Their share in the collection is about 0.86%.
IDE act – activators of human insulin-degrading enzyme in cells. hit rate 0.073% among 340,000. HEK cells, FAbeta-B cleavage, fluorescence polarization; 0% vehicle, 100% cell-free pure enzyme wells. activation, % at 5.96 µM. AID 493087;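 active = activation above the mean of all tested compounds plus 3 SD, set per screening campaign, cut at about 17% in these data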
TLR4-MyD88 BLA – inhibitors of human TLR4-MyD88 binding; AID 861; HeLa CL3-4 TLR4/MyD88 BLA complementation, FRET ratio; inhibition, % at 8.4 µM; hit rate 0.18% among 200,000; O00206+Q99836; in the data active = inhibition above about 25%;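 note: 0% = vehicle and 100% = reference inhibitor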
NOD2 RIPK2 PPI – inhibitors of human NOD2-RIPK2 interaction; O43353; CHO BLA complementation NOD2-RIPK2, CCF4 ratio; inhibition, % at 4.98 µM; hit rate 0.38% among 360,000; AID 624267; in the data active = inhibition above about 21%;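 note: 0% = vehicle only and 100% = reference blocker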
Target sequence (O43353 whole entry, looked up): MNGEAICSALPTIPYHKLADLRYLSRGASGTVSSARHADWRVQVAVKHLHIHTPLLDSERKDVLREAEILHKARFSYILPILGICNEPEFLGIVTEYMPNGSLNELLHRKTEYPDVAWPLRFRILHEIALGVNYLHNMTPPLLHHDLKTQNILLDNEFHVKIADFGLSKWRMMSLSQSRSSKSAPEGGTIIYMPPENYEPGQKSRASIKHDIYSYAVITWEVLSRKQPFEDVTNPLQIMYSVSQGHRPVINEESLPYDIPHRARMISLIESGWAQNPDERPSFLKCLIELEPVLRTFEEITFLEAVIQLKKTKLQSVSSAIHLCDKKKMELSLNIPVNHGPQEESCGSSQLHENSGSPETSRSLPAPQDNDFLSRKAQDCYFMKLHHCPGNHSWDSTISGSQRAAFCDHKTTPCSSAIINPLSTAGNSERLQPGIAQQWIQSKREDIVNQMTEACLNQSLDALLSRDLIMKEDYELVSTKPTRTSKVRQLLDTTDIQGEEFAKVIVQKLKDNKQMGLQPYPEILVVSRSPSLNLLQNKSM
TLR9-MyD88 inh – inhibitors of human TLR9-MyD88 binding; Q9NR96+Q99836; CHO BLA complementation TLR9-MyD88, CCF4 FRET ratio; inhibition, % at 4.98 µM; hit rate 0.21% among 340,000;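 active = inhibition above the mean over all tested compounds plus 3 SD, cut at about 21% in these data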;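 note: 0% = DMSO only wells and 100% = clavulanate BLA inhibitor control wells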
IDE cell inh – inhibits human insulin-degrading enzyme in HEK cells; FAbetaB cleavage, fluorescence polarization; inhibition, % at 5.59 µM; hit rate 0.41% among 320,000;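 active = percent inhibition above the average of all tested compounds plus 3 SD, set per screening campaign, cut at about 16% in these data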;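 note: IDE supplied by intact live HEK cells; FP after avidin binding of uncleaved biotin substrate so inhibition keeps polarization high; 0% = DMSO wells and 100% = 60 µM reference IDE inhibitor Ii1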
IDE inh confirm – confirmation of human insulin-degrading enzyme inhibitors in cells; inhibition, % at 5.59 µM; hit rate 51% among 1,200; shares compounds with IDE cell inh; HEK cells, FAbetaB cleavage, fluorescence polarization;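 active = mean inhibition across triplicate wells above the cutoff set by the earlier primary insulin-degrading enzyme screen, cut at about 16% in these data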;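 note: 0% = DMSO wells and 100% = 60 µM reference IDE inhibitor Ii1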
HEK293 tox – HEK cell cytotoxicity, counter-screen for IDE inhibitors. inhibition, % at 5.59 µM. hit rate 28% among 1,200. AID 449730. HEK293 cytotoxicity, ATP luminescence. shares compounds with IDE cell inh; in the data active = inhibition above about 22%;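 note: 0% = vehicle wells and 100% = reference cytotoxic drug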
* = called active by the depositor; · = no result given.

SMILES	IDE act	TLR4-MyD88 BLA	NOD2 RIPK2 PPI	TLR9-MyD88 inh	IDE cell inh	IDE inh confirm	HEK293 tox
Cc1ccc(Nc2cnn(C34CC5CC(CC(CC(=O)O)(C5)C3)C4)c(=O)c2Cl)cc1	-13	-3	-6	1	14	·	·
CC(=O)NC(c1cccs1)c1cc([N+](=O)[O-])c2cccnc2c1O (stereo not drawn)	7	-1	10	-9	27*	6	27*
C=CCNc1nc(N2CCOCC2)c(C#N)c2c1CN(C)CC2	-2	-10	-1	-4	16*	3	12
CN1C(=O)CSc2ccc(NC(=O)NCCC3=CCCCC3)cc21	-14	9	2	11	17*	10	19
CCOc1ccc(N2C(=O)S/C(=C\c3ccc(O)c(OC)c3)C2=O)cc1	-11	·	-4	14	19*	20*	7
CC(C)(C)C(=O)/C=c1\s/c(=C\c2ccc(-c3ccc([N+](=O)[O-])cc3)o2)c(=O)n1CC(=O)NC(N)=O	-20	13	-3	5	22*	78*	26*
CCN1/C(=C2\SC(=S)N(Cc3ccccc3)C2=O)Sc2ccccc21	-3	9	-7	-2	2	·	·
Cc1ccc(NCC(=O)N=Nc2c(O)[nH]c3ccc([N+](=O)[O-])cc23)cc1	·	·	·	·	-1	·	·
CN1/C(=C\C=C(/C#N)C(=O)Nc2ccccc2F)C(C)(C)c2ccccc21	-44	1	0	1	25*	35*	14
COc1ccc(Nc2nnc(SCC(=O)N3CCCC3)s2)cc1	3	-3	-5	-4	3	·	·
O=C(NC1CCCCC1)C1CCN(C(=O)c2ccc(-c3ccccc3)cc2)CC1	-3	-7	-6	1	18*	6	12
COC(=O)C1=C(C)N(Cc2ccccc2)C(=NCc2ccc(OC)cc2)N[C@H]1c1cccc(F)c1	5	·	-3	-10	3	·	·
CC(C)(C)C1CCc2onc(C(=O)Nc3cnn(Cc4ccc(F)cc4)c3)c2C1 (stereo not drawn)	5	13	3	1	-4	·	·
O=C1C2C3C=CC(CC3)C2C(=O)N1c1ccc([N+](=O)[O-])cc1 (stereo not drawn)	3	·	-3	-5	5	·	·
Cc1ccccc1N1C(=O)c2cccc3c(N(C)CCO)ccc(c23)C1=O	-49	-6	18	3	47*	68*	11
CC(=O)Oc1ccc(-n2c(=O)c3ccccc3c3ccccc3c2=O)cc1	4	9	-20	-4	1	·	·
CC(=O)N(C(C)=O)c1nc(-c2ccccc2)cn1/N=C/c1ccccc1	-25	·	-6	0	25*	20*	17
CCN(CC)c1nc2ccccc2nc1C(C#N)C(=O)NCCCOC (stereo not drawn)	1	-5	7	13	7	·	·
O=C(COc1ccccc1[N+](=O)[O-])Nc1cccc(S(=O)(=O)N2CCCC2)c1	-3	·	-5	-3	3	·	·
COc1cc(/C=C2\SC(=N)N(c3ccc4c(c3)OCO4)C2=O)cc(OC)c1O	-58	5	-6	4	81*	72*	11
N=C1/C(=C\c2ccc(SCc3ccco3)o2)C(=O)N=C2SC=NN12	-31	-1	-1	0	25*	13	8
CC(OC(=O)/C(C#N)=C/c1ccc(N(C)C)cc1)C(=O)N(C)c1ccccc1 (stereo not drawn)	-26	·	10	-7	16*	31*	12
COc1ccc(C(CC(=O)N2CCCC2)C(C)C)cc1 (stereo not drawn)	1	·	2	-1	3	·	·
CCOC(=O)N1CCC2(CC1)C(C#N)=C(N)Oc1c2sc2nc(C)cc(C)c12	-8	4	-6	10	0	·	·
c1cnn2c(-c3ccc4c(c3)CCO4)cnc2c1	·	·	7	·	·	·	·
CNC(=O)C(=O)Nc1c(C)cc(C)cc1C	8	-4	3	-4	1	·	·
CCOc1ccc(NC(=O)Cn2sc3nc(C)cc(C)c3c2=O)cc1	-52	·	27*	6	40*	11	79*
